± gives the standard deviation of the averaged measurements.
What was measured:
Test in all cases: cell viability (% of vehicle); higher = less cytotoxic
Settings in all cases: 10 µM; 72 h
[1] = tested on: HCI01 (cells of a triple-negative basal-like breast cancer xenograft)
[2] = tested on: HCI03 (cells of an ER-positive luminal breast cancer xenograft)
[3] = tested on: HCI09 (cells of a triple-negative luminal androgen receptor type breast cancer xenograft)
[4] = tested on: HCI11 (cells of an ER-positive luminal breast cancer xenograft)
[5] = tested on: HCI13 (cells of an ER-positive luminal breast cancer xenograft)
[6] = tested on: HCI16 (cells of a triple-negative basal-like breast cancer xenograft)
[7] = tested on: UCD52 (cells of a triple-negative basal-like breast cancer xenograft)
[8] = tested on: WHIM2 (cells of a triple-negative basal-like breast cancer xenograft)
[9] = tested on: WHIM30 (cells of a triple-negative basal-like breast cancer xenograft)
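Further: PDX cells carrying CMV promoter-driven luciferase, viability read as total photon flux per second by IVIS imaging following D-luciferin, vehicle control 0.1% DMSO.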

## Nc1ccc(S(N)(=O)=O)cc1 [Sulfanilamide]
[1]
  cell viability: 106 ± 25
[2]
  cell viability: 127
[3]
  cell viability: 97.7 ± 18
[4]
  cell viability: 83.1
[5]
  cell viability: 164 ± 9.1
[6]
  cell viability: 120
[7]
  cell viability: 94.6 ± 8.7
[8]
  cell viability: 105 ± 7.5
[9]
  cell viability: 140 ± 13

## CC(=O)OC12COC1CC(O)C1(C)C(=O)C(O)C3=C(C)C(OC(=O)C(O)C(NC(=O)OC(C)(C)C)c4ccccc4)CC(O)(C(OC(=O)c4ccccc4)C21)C3(C)C.O.O.O (stereo unspecified) [Docetaxel Trihydrate]
[1]
  cell viability: 106 ± 13
[2]
  cell viability: 96.7
[3]
  cell viability: 72.6 ± 5.4
[4]
  cell viability: 86.1
[5]
  cell viability: 101 ± 3.5
[6]
  cell viability: 155
[7]
  cell viability: 91.02 ± 0.77
[8]
  cell viability: 72.3 ± 6.2
[9]
  cell viability: 107 ± 5.4

## Cc1nc2c([nH]1)CCN(C(=O)c1ccc(NC(=O)c3ccccc3-c3ccccc3)cc1)c1ccccc1-2.Cl [Conivaptan HCl]
[1]
  cell viability: 111 ± 18
[2]
  cell viability: 83.3
[3]
  cell viability: 60.4 ± 7.1
[4]
  cell viability: 85.3
[5]
  cell viability: 99.5 ± 17
[6]
  cell viability: 106
[7]
  cell viability: 71.7 ± 2.5
[8]
  cell viability: 104 ± 22
[9]
  cell viability: 141 ± 2

## COC(=O)C1=C(C#N)NC(C)=C(C(=O)OC(C)C)C1c1cccc([N+](=O)[O-])c1 (stereo unspecified) [Nilvadipine]
[1]
  cell viability: 112 ± 8.1
[2]
  cell viability: 125
[3]
  cell viability: 77 ± 4.5
[4]
  cell viability: 85.7
[5]
  cell viability: 138 ± 29
[6]
  cell viability: 101
[7]
  cell viability: 70.2 ± 1.1
[8]
  cell viability: 116 ± 12
[9]
  cell viability: 83.4 ± 10

## N#CC1CCCN1C(=O)CNC12CC3CC(CC(O)(C3)C1)C2 (stereo unspecified) [Vildagliptin (LAF-237)]
[1]
  cell viability: 118.9 ± 0.29
[2]
  cell viability: 125
[3]
  cell viability: 88.7 ± 16
[4]
  cell viability: 126
[5]
  cell viability: 96.1 ± 17
[6]
  cell viability: 114
[7]
  cell viability: 121 ± 12
[8]
  cell viability: 112 ± 1.5
[9]
  cell viability: 141 ± 20

## Cc1nc2n(c(=O)c1CCN1CCC(c3noc4cc(F)ccc34)CC1)CCCC2 [Risperidone]
[1]
  cell viability: 133 ± 7.9
[2]
  cell viability: 82.8
[3]
  cell viability: 107 ± 61
[4]
  cell viability: 105
[5]
  cell viability: 118 ± 38
[6]
  cell viability: 107
[7]
  cell viability: 83.8 ± 11
[8]
  cell viability: 86 ± 25
[9]
  cell viability: 128 ± 15

## CN(CC=CC#CC(C)(C)C)Cc1cccc2ccccc12.Cl [Terbinafine HCl]
[1]
  cell viability: 93.6 ± 30
[2]
  cell viability: 99
[3]
  cell viability: 86.02 ± 0.12
[4]
  cell viability: 81.6
[5]
  cell viability: 73 ± 1.7
[6]
  cell viability: 123
[7]
  cell viability: 70.5 ± 7.4
[8]
  cell viability: 62.8 ± 10
[9]
  cell viability: 91.1 ± 1.7

## CCC(=C(CC)c1ccc(O)cc1)c1ccc(O)cc1 [Diethylstilbestrol]
[1]
  cell viability: 59.1 ± 40
[2]
  cell viability: 95.7
[3]
  cell viability: 61.4 ± 39
[4]
  cell viability: 75.5
[5]
  cell viability: 41 ± 12
[6]
  cell viability: 107
[7]
  cell viability: 78.3 ± 8.4
[8]
  cell viability: 116 ± 51
[9]
  cell viability: 83.8 ± 11

## CCCc1nc(C)c2c(=O)nc(-c3cc(S(=O)(=O)N4CCN(CC)CC4)ccc3OCC)[nH]n12 [Vardenafil]
[1]
  cell viability: 98.2 ± 24
[2]
  cell viability: 169
[3]
  cell viability: 113 ± 14
[4]
  cell viability: 97.3
[5]
  cell viability: 102 ± 5.5
[6]
  cell viability: 127
[7]
  cell viability: 109 ± 12
[8]
  cell viability: 97.77 ± 0.38
[9]
  cell viability: 107 ± 1.9

## CC(=O)Nc1cccc(-n2c(=O)n(C3CC3)c(=O)c3c(Nc4ccc(I)cc4F)n(C)c(=O)c(C)c32)c1
[1]
  cell viability: 103 ± 34
[2]
  cell viability: 94
[3]
  cell viability: 82.1 ± 34
[4]
  cell viability: 98.3
[5]
  cell viability: 110 ± 16
[6]
  cell viability: 120
[7]
  cell viability: 48 ± 14
[8]
  cell viability: 74.2 ± 8.9
[9]
  cell viability: 133 ± 24

## O=C(C=Cc1ccc(O)c(O)c1)OC1CC(O)(C(=O)O)CC(O)C1O (stereo unspecified) [Chlorogenic acid]
[1]
  cell viability: 104 ± 3.3
[2]
  cell viability: 153
[3]
  cell viability: 119 ± 45
[4]
  cell viability: 95.8
[5]
  cell viability: 107 ± 6.4
[6]
  cell viability: 116
[7]
  cell viability: 113 ± 2.8
[8]
  cell viability: 101 ± 14
[9]
  cell viability: 77 ± 12

## CCCC(=O)OCOC(=O)C1=C(C)NC(C)=C(C(=O)OC)C1c1cccc(Cl)c1Cl (stereo unspecified) [Clevidipine Butyrate]
[1]
  cell viability: 106.5 ± 0.58
[2]
  cell viability: 126
[3]
  cell viability: 104 ± 19
[4]
  cell viability: 112
[5]
  cell viability: 105 ± 6.6
[6]
  cell viability: 88.1
[7]
  cell viability: 92.2 ± 1.5
[8]
  cell viability: 100 ± 6.3
[9]
  cell viability: 91 ± 2.4

## CCCCS(=O)(=O)NC(Cc1ccc(OCCCCC2CCNCC2)cc1)C(=O)O.Cl.O (stereo unspecified) [Tirofiban hydrochloride monohydrate]
[1]
  cell viability: 119 ± 1.7
[2]
  cell viability: 123
[3]
  cell viability: 107 ± 8.2
[4]
  cell viability: 106
[5]
  cell viability: 135 ± 8.5
[6]
  cell viability: 101
[7]
  cell viability: 91.9 ± 7.1
[8]
  cell viability: 99.1 ± 24
[9]
  cell viability: 113 ± 22

## O=C(O)CSCC(=O)NC1CCSC1=O (stereo unspecified) [Erdosteine]
[1]
  cell viability: 105 ± 12
[2]
  cell viability: 125
[3]
  cell viability: 108 ± 27
[4]
  cell viability: 108
[5]
  cell viability: 87.3 ± 5.8
[6]
  cell viability: 134
[7]
  cell viability: 94.1 ± 8.3
[8]
  cell viability: 119 ± 33
[9]
  cell viability: 177 ± 44

## CN(C)CCN1C(=O)c2cccc3cc(N)cc(c23)C1=O [Amonafide]
[1]
  cell viability: 103 ± 4
[2]
  cell viability: 69.4
[3]
  cell viability: 42.7 ± 14
[4]
  cell viability: 90.4
[5]
  cell viability: 64.7 ± 3.1
[6]
  cell viability: 196
[7]
  cell viability: 138 ± 26
[8]
  cell viability: 55.5 ± 5.5
[9]
  cell viability: 78.5 ± 1.6

## CC1c2cccc(O)c2C(O)=C2C(=O)C3(O)C(O)=C(C(N)=O)C(=O)C(N(C)C)C3C(O)C21.Cl (stereo unspecified) [Doxycycline HCl]
[1]
  cell viability: 91.6 ± 4.1
[2]
  cell viability: 106
[3]
  cell viability: 90.6 ± 17
[4]
  cell viability: 83.7
[5]
  cell viability: 84 ± 14
[6]
  cell viability: 104
[7]
  cell viability: 89.9 ± 2.7
[8]
  cell viability: 118 ± 14
[9]
  cell viability: 98.7 ± 9.1

## CCN(CC)CCOC(=O)C1(C2CCCCC2)CCCCC1.Cl [Dicyclomine HCl]
[1]
  cell viability: 126 ± 7.2
[2]
  cell viability: 123
[3]
  cell viability: 102 ± 11
[4]
  cell viability: 99.7
[5]
  cell viability: 90.1 ± 10
[6]
  cell viability: 141
[7]
  cell viability: 68.6 ± 1.9
[8]
  cell viability: 104 ± 1.9
[9]
  cell viability: 117 ± 2.5

## O=C1CCc2cc(OCCCCc3nnnn3C3CCCCC3)ccc2N1 [Cilostazol]
[1]
  cell viability: 133 ± 7.6
[2]
  cell viability: 125
[3]
  cell viability: 78.2 ± 12
[4]
  cell viability: 106
[5]
  cell viability: 126 ± 24
[6]
  cell viability: 93.7
[7]
  cell viability: 80.8 ± 7.3
[8]
  cell viability: 191 ± 27
[9]
  cell viability: 125 ± 25

## CC(=O)N1CCN(c2ccc(OCC3COC(Cn4ccnc4)(c4ccc(Cl)cc4Cl)O3)cc2)CC1 (single isomer, unassigned; (+)) [(+)-Ketoconazole]
[1]
  cell viability: 151 ± 55
[2]
  cell viability: 119
[3]
  cell viability: 29.5 ± 5.5
[4]
  cell viability: 87.9
[5]
  cell viability: 98.9 ± 9.7
[6]
  cell viability: 103
[7]
  cell viability: 44.6 ± 2.7
[8]
  cell viability: 134 ± 9.5
[9]
  cell viability: 94.8 ± 11
